According to the supplement of paper PMC6555819:

Experiments:
Assay in all cases: PBM binding z-score (relative to random genomic background probes); higher = stronger binding; sequences stand for … in GC…GCGATTGACAGCGTAGAATGAAGG
[1] = system: FXR:RXRa (NR concentration 270 nM, RXRa partner concentration 90 nM)
How it was run: (§1)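 Binding z-scores take random background probes as their reference. They come from custom Agilent 4×180K protein-binding microarrays incubated 1 h with ligand-free nuclear receptor dimers, with antibodies against each partner (one per run) detecting binding. Scanned fluorescence was regression-normalized.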

[2] = system: LXRa:RXRa (NR concentration 270 nM, RXRa partner concentration 90 nM)
How it was run: as §1

[3] = system: LXRa homodimer (NR concentration 270 nM)
How it was run: as §1

[4] = system: LXRb:RXRa (NR concentration 270 nM, RXRa partner concentration 90 nM)
How it was run: as §1

[5] = system: LXRb homodimer (NR concentration 270 nM)
How it was run: as §1

[6] = system: PPARa:RXRa (NR concentration 270 nM, RXRa partner concentration 90 nM)
How it was run: as §1

[7] = system: PPARg:RXRa (NR concentration 180 nM, RXRa partner concentration 90 nM)
How it was run: as §1

[8] = system: PPARg:RXRa 270nM:90nM, anti-RXR (NR concentration 270 nM, RXRa partner concentration 90 nM)
How it was run: as §1

[9] = system: PPARg:RXRa 30nM:10nM, anti-RXR (NR concentration 30 nM, RXRa partner concentration 10 nM)
How it was run: as §1

[10] = system: PPARg:RXRa 90nM:30nM, anti-RXR (NR concentration 90 nM, RXRa partner concentration 30 nM)
How it was run: as §1

[11] = system: PPARg:RXRa DBDmut IVT, anti-RXR (DBD mutation: RXRa K156A/R161A, NR concentration 270 nM, RXRa partner concentration 90 nM)
How it was run: as §1

[12] = system: PPARg:RXRa IVT, anti-PPARg (NR concentration 270 nM, RXRa partner concentration 90 nM)
How it was run: as §1

[13] = system: PPARg DBDmut:RXRa IVT, anti-PPARg (DBD mutation: PPARg1 K132A/R137A, NR concentration 270 nM, RXRa partner concentration 90 nM)
How it was run: as §1

[14] = system: PPARg DBDmut IVT, anti-PPARg (DBD mutation: PPARg1 K132A/R137A, NR concentration 270 nM)
How it was run: as §1

[15] = system: PPARg homodimer (NR concentration 180 nM)
How it was run: as §1

[16] = system: PXR:RXRa (NR concentration 270 nM, RXRa partner concentration 90 nM)
How it was run: as §1

[17] = system: PXR homodimer (NR concentration 270 nM)
How it was run: as §1

[18] = system: RARa:RXR (NR concentration 270 nM, RXRa partner concentration 90 nM)
How it was run: as §1

[19] = system: RARa homodimer (NR concentration 270 nM)
How it was run: as §1

[20] = system: RARb:RXRa (NR concentration 270 nM, RXRa partner concentration 90 nM)
How it was run: as §1

Sequence	PBM binding z-score [1]	PBM binding z-score [2]	PBM binding z-score [3]	PBM binding z-score [4]	PBM binding z-score [5]	PBM binding z-score [6]	PBM binding z-score [7]	PBM binding z-score [8]	PBM binding z-score [9]	PBM binding z-score [10]	PBM binding z-score [11]	PBM binding z-score [12]	PBM binding z-score [13]	PBM binding z-score [14]	PBM binding z-score [15]	PBM binding z-score [16]	PBM binding z-score [17]	PBM binding z-score [18]	PBM binding z-score [19]	PBM binding z-score [20]
CCGACTGGGGTAGAAAGGTTACCATACCATCCGG	0.17	0.786	-0.133	1.06	-1.02	2.58	2.04	3.63	1.08	3.32	0.466	1.2	-1.23	-0.59	1.69	1.32	-0.0597	2.45	0.375	1.72
CGTCCAAGATCATAGGAGGTCAGTGAAGACAGAT	1.56	2.77	1.2	2.26	0.134	2.69	0.898	0.559	0.251	0.198	0.389	1.23	0.673	0.577	1.4	2.93	0.844	2.62	0.513	2.25
CCGCGGAGGACAGAAGGTCAGAGCTGTCCGCTTT	1.22	1.49	-0.1	0.955	-1.05	1.77	-0.261	0.596	-0.857	0.289	-0.00504	0.1	-1.81	-2.04	0.973	1.42	-0.53	2.3	-0.744	3.25
ACAGACAAGTGAGTGAAGGTAACTCAGCTGGACG	-0.054	-0.258	-0.475	-0.57	-0.342	-0.314	0.674	-0.0179	-0.202	-0.0069	-0.268	-0.138	0.174	0.39	-0.0501	-0.521	-0.267	-0.183	-0.707	-0.0703
CCGAGTAGGTTATGGGGCATACAGGCAACGGTGA	0.216	0.557	-0.0431	0.599	-0.226	2.3	3.69	4.52	2.65	4.38	2.66	3.61	0.382	0.114	1.1	-0.123	-0.0326	-0.237	0.493	0.987
TCTAGCAGGCCAGAGGGTAACTCAAGAGGTACGG	0.0239	-0.0819	-0.636	-0.399	-1.36	1.15	2.11	3.56	2.38	3.26	0.667	0.376	-0.698	-0.379	0.0885	-0.174	-0.643	-0.0159	-0.296	0.332
CAAACTAGGTTACAGAGGTCAAAGTCCGTGCGTA	6.15	6.43	7.09	5.72	2.18	5.82	7.94	7.19	5.19	6.82	7.75	7.64	1.98	1.29	4.38	6.32	7.32	7.03	2.06	4.44
CCGACTGGGGCAGAAAGGTTACCTTACCATCCGG	-0.0725	0.286	-0.251	0.547	-1.39	1.73	1.36	2.55	0.398	1.91	1.43	1.85	-1.35	-1.29	0.0892	0.658	-0.611	1.48	-0.873	1.5
GATACAGGATCAGCTAGAGGCCAGAGTATGGAAA	-0.162	-0.497	-0.55	-0.727	-1.05	-0.383	0.505	-0.286	0.0459	0.0181	-1.08	-0.432	-0.311	-0.748	-0.609	-0.395	-0.577	-0.16	-0.552	0.184
ATAGGTAGGTTATCGGGTCATTCAGTTTGCGCAT	3.2	3.22	1.93	3.17	1.52	3.82	4.18	4.48	1.91	3.81	4.9	5.09	1.49	1.46	2.74	3.9	7.44	3.76	2.57	2.62
TAGCCTAGATCATGCGGGCCAGTATAGTGTCGGC	-2.92	-1.33	-1.04	-1.36	-0.772	-0.834	0.0405	-0.522	-0.938	-0.742	0.553	0.672	-0.852	-1.76	-1.53	-1.41	-1.04	-1.57	-0.691	-1.2
GCTAGCATGCCATTTGGGTCACTCAATGACGGGC	0.122	-0.0732	-0.46	0.0644	-0.628	1.05	0.819	0.752	-0.349	0.397	0.671	1.3	0.0302	-0.739	-0.305	0.247	-0.745	0.851	-0.41	1
AGAATGAGGTTATACGTAGATCTGGGAAGAAAGT	2.02	1.53	-0.23	1.2	-0.294	3.14	1.88	2	0.653	1.38	3.58	2.08	0.645	0.965	0.546	0.994	0.44	1.5	-0.128	1.23
TAGCCTTGGTCATGCGGGCCAGTATAGTGTCGGC	-0.908	-1.14	-0.986	-1.09	-0.961	-0.707	-0.423	-0.768	-0.886	-0.995	-0.432	0.0959	-0.481	-0.0984	-1.18	-0.758	-1.18	-0.757	-1.23	0.534
